Laboratory results as given in PubChem BioAssay (NCI).
Compounds without any hit were thinned out: in the full panel of roughly 79,000, 15% have a hit. Activity calls are given as the source filed them. Cut-off read from the data, not from the text of the source: active = growth inhibition above about 70%; inactive = the rest.

Key:
[1] = NCI Yeast Anticancer Drug Screen. Data for the rad52 strain (AID 147);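 note: 0% = growth of vehicle-treated control cultures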; conditions: S. cerevisiae rad52 mutant growth inhibition, stronger effect = higher value
How it was run: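 Vehicle-treated cultures served as the reference for growth inhibition of compound-exposed yeast bearing a DNA repair mutation.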

[2] = NCI Yeast Anticancer Drug Screen. Data for the wt1 strain (AID 149);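 note: 0% = growth of vehicle-treated wt1 cultures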; conditions: S. cerevisiae wt1 strain (SPY 50644) growth inhibition, stronger effect = higher value
How it was run: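 wt1 strain grown with compound or vehicle; inhibition taken from the growth difference.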

[3] = NCI Yeast Anticancer Drug Screen. Data for the rad50EPP+ strain (AID 151);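 note: 0% = growth of vehicle-treated control cultures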; conditions: S. cerevisiae rad50 mutant strain, stronger effect = higher value
How it was run: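 In this screen, rad50EPP+ yeast were exposed to compounds. Growth inhibition was scored against vehicle-treated controls.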

[4] = NCI Yeast Anticancer Drug Screen. Data for the mgt1 strain (AID 153); conditions: S. cerevisiae mgt1 mutant growth inhibition, stronger effect = higher value
How it was run: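 mgt1 strain exposed; growth vs vehicle control recorded as inhibition.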

[5] = NCI Yeast Anticancer Drug Screen. Data for the rad50 strain (AID 155);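 note: 0% = growth of vehicle-only cultures of the same strain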; conditions: S. cerevisiae rad50 strain growth inhibition, stronger effect = higher value
How it was run: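 DNA repair mutant yeast, compound exposure, growth read-out; inhibition is taken relative to vehicle.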

[6] = NCI Yeast Anticancer Drug Screen. Data for the mec2-1 strain (AID 157); conditions: S. cerevisiae mec2-1 strain, stronger effect = higher value
How it was run: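 Vehicle-treated cultures served as reference for growth inhibition of compound-exposed mec2-1 yeast.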

[7] = NCI Yeast Anticancer Drug Screen. Data for the sgs1 mgt1 strain (AID 161);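 note: 0% = growth of cultures given vehicle only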; conditions: S. cerevisiae sgs1 mgt1 strain, stronger effect = higher value
How it was run: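 Test agents were incubated with a DNA-repair-mutant yeast strain. Growth was then read and compared against vehicle-treated controls.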

[8] = NCI Yeast Anticancer Drug Screen. Data for the CLN2oe strain (AID 163);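 note: 0% = growth of vehicle-only control cultures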; conditions: S. cerevisiae CLN2oe strain, stronger effect = higher value
How it was run: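 Inhibition relative to vehicle-treated yeast is reported. Cells: strain with genetic alteration in cell-cycle control, grown with compound.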

[9] = NCI Yeast Anticancer Drug Screen. Data for the cln2 rad14 strain (AID 165);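 note: 0% = growth equal to vehicle treated cultures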; conditions: S. cerevisiae cln2 rad14 strain, stronger effect = higher value
How it was run: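 Each compound was tested on cln2 rad14 yeast. Inhibition of growth was calculated against vehicle-exposed controls.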

[10] = NCI Yeast Anticancer Drug Screen. Data for the bub3 strain (AID 167); conditions: S. cerevisiae bub3 mutant strain, stronger effect = higher value
How it was run: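 In this screen, a yeast mutant lacking normal mitotic checkpoint function is challenged with compound. Relative growth versus vehicle gives the inhibition value.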

[11] = NCI Yeast Anticancer Drug Screen. Data for the wt2 strain (AID 169);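 note: 0% = growth of vehicle-treated yeast cultures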; conditions: S. cerevisiae wt2 strain growth inhibition, stronger effect = higher value
How it was run: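 Inhibition of yeast growth was determined after compound treatment, normalised to controls receiving only vehicle.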

[12] = NCI Yeast Anticancer Drug Screen. Data for the mlh1 strain (AID 171);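 note: 0% = growth of vehicle-treated control cultures of the same strain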; conditions: S. cerevisiae mlh1 strain growth inhibition, stronger effect = higher value
How it was run: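 Vehicle-normalised growth inhibition of a repair- or checkpoint-altered yeast strain following compound treatment.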

[13] = NCI Yeast Anticancer Drug Screen. Data for the sgs1 strain (AID 173);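 note: 0% = growth of vehicle-only control cultures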; conditions: S. cerevisiae sgs1 mutant, stronger effect = higher value
How it was run: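 Screen format: yeast with repair or checkpoint alterations, compound exposure, growth read relative to vehicle.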

[14] = NCI Yeast Anticancer Drug Screen. Data for the mlh1 rad18 strain (AID 175); conditions: S. cerevisiae mlh1 rad18 strain growth inhibition, stronger effect = higher value
How it was run: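 Vehicle-treated cultures served as the reference for growth inhibition in a yeast strain carrying DNA damage repair alterations exposed to each compound.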

[15] = NCI Yeast Anticancer Drug Screen. Data for the rad14 strain (AID 159);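 note: 0% = growth of vehicle-treated control cultures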; conditions: S. cerevisiae rad14 strain growth inhibition, stronger effect = higher value
How it was run: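 DNA repair-defective yeast, compound-exposed; % growth inhibition derived by comparison with vehicle-treated controls.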

[16] = NCI Yeast Anticancer Drug Screen. Data for the rad18 strain (AID 177); conditions: S. cerevisiae rad18 mutant growth inhibition, stronger effect = higher value
How it was run: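 Test articles were incubated with altered yeast defective in DNA damage repair. Results are given as inhibition of growth versus vehicle.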

[17] = at 5.0 µM (retest, dose inferred, filed as 0.5)
[18] = at 50.0 µM (retest, dose inferred, filed as 5.0)

Measured: growth inhibition

COC(=O)C1c2cc3c(c(O)c2C(O)CC1(C)O)C(=O)c1c(O)cc2c(c1C3=O)OC1OC2(C)C(O)C(N(C)C)C1O (stereo unspecified)
inactive: [1]; at 1.2 µM 0% | [1]; at 3.7 µM 16% | [1]; at 11.0 µM 50% | [2]; at 1.2 µM 2% | [2]; at 3.7 µM 1% | [2]; at 11.0 µM 17% | [2]; at 33.0 µM 34% | [3]; at 1.2 µM -1% | [3]; at 3.7 µM 18% | [3]; at 11.0 µM 39% | [3]; at 33.0 µM 61% | [3]; at 100.0 µM 65% | [4]; at 1.2 µM -7% | [4]; at 3.7 µM 9% | [4]; at 11.0 µM 14% | [4]; at 33.0 µM 52% | [5]; at 1.2 µM 1% | [5]; at 3.7 µM 37% | [5]; [17] 24% | [5]; [18] 64% | [6]; at 1.2 µM -3% | [6]; at 3.7 µM 3% | [6]; [17] 12% | [6]; at 11.0 µM 37% | [7]; [17] -3% | [7]; [18] 15% | [8]; at 1.2 µM -7% | [8]; at 3.7 µM 1% | [8]; at 11.0 µM 31% | [9]; [17] 27% | [10]; at 1.2 µM -4% | [10]; at 3.7 µM 3% | [10]; [17] -26% | [10]; at 11.0 µM 55% | [11]; at 1.2 µM 0% | [11]; at 3.7 µM 5% | [11]; at 11.0 µM 28% | [12]; at 1.2 µM -4% | [12]; at 3.7 µM 18% | [13]; at 1.2 µM -1% | [13]; at 3.7 µM 9% | [13]; at 11.0 µM 40% | [14]; [17] 9%
active: [1]; at 33.0 µM 85% | [1]; at 100.0 µM 93% | [2]; at 100.0 µM 75% | [4]; at 100.0 µM 95% | [5]; at 11.0 µM 86% | [5]; at 33.0 µM 94% | [5]; at 50.0 µM 98% | [5]; at 100.0 µM 93% | [6]; at 33.0 µM 96% | [6]; [18] 92% | [6]; at 50.0 µM 95.3% | [6]; at 100.0 µM 94% | [7]; at 50.0 µM 98% | [8]; at 33.0 µM 73% | [8]; at 100.0 µM 89% | [9]; [18] 85% | [9]; at 50.0 µM 78.2% | [10]; at 33.0 µM 95% | [10]; [18] 97% | [10]; at 50.0 µM 90.9% | [10]; at 100.0 µM 93% | [11]; at 33.0 µM 80% | [11]; at 100.0 µM 93% | [12]; at 11.0 µM 70% | [12]; at 33.0 µM 96% | [12]; at 100.0 µM 94% | [13]; at 33.0 µM 71% | [13]; at 100.0 µM 87% | [14]; [18] 98% | [14]; at 50.0 µM 95.2%

C/C(=N\NC(N)=O)C(CN1CCOCC1)C(c1ccccc1)c1c(O)c2ccccc2oc1=O (stereo unspecified)
inactive: [1]; at 1.2 µM 1% | [1]; at 3.7 µM 2% | [1]; at 11.0 µM 0% | [1]; at 33.0 µM 1% | [1]; at 100.0 µM -1% | [2]; at 1.2 µM 6% | [2]; at 3.7 µM 1% | [2]; at 11.0 µM 1% | [2]; at 33.0 µM 0% | [2]; at 100.0 µM -1% | [4]; at 1.2 µM -2% | [4]; at 3.7 µM 2% | [4]; at 11.0 µM -3% | [4]; at 33.0 µM 0% | [4]; at 100.0 µM -24% | [5]; at 1.2 µM -1% | [5]; at 3.7 µM 6% | [5]; at 11.0 µM 9% | [5]; at 33.0 µM 5% | [5]; at 100.0 µM -6% | [6]; at 1.2 µM 4% | [6]; at 3.7 µM 6% | [6]; [17] 13% | [6]; at 11.0 µM 6% | [6]; at 33.0 µM 7% | [6]; [18] 13% | [6]; at 50.0 µM 53.6% | [6]; at 100.0 µM 4% | [15]; at 1.2 µM 7% | [15]; at 3.7 µM 8% | [15]; at 11.0 µM 2% | [15]; at 33.0 µM 2% | [15]; at 100.0 µM 3% | [8]; at 1.2 µM 4% | [8]; at 3.7 µM 3% | [8]; at 11.0 µM 4% | [8]; at 33.0 µM 4% | [8]; at 100.0 µM -2% | [9]; [17] -7% | [9]; [18] -7% | [9]; at 50.0 µM 59.9% | [10]; at 1.2 µM 4% | [10]; at 3.7 µM 1% | [10]; [17] -7% | [10]; at 11.0 µM 2% | [10]; at 33.0 µM 5% | [10]; [18] -7% | [10]; at 50.0 µM 68% | [10]; at 100.0 µM 1% | [11]; at 1.2 µM 2% | [11]; at 3.7 µM 0% | [11]; at 11.0 µM 0% | [11]; at 33.0 µM -2% | [11]; at 100.0 µM -4% | [12]; at 1.2 µM -2% | [12]; at 3.7 µM 1% | [12]; at 11.0 µM 0% | [12]; at 33.0 µM -3% | [12]; at 100.0 µM 1% | [13]; at 1.2 µM -2% | [13]; at 3.7 µM 3% | [13]; at 11.0 µM 1% | [13]; at 33.0 µM -1% | [13]; at 100.0 µM -5% | [14]; [17] 40% | [14]; [18] 40% | [14]; at 50.0 µM 63.2% | [16]; at 1.2 µM 2% | [16]; at 3.7 µM 0% | [16]; at 11.0 µM 6% | [16]; at 33.0 µM 1% | [16]; at 100.0 µM -7%
active: [5]; [17] 89% | [5]; [18] 89% | [5]; at 50.0 µM 70.2% | [7]; [17] 89% | [7]; [18] 89% | [7]; at 50.0 µM 78.2%
